# From PubChem
# BoNT-A LC inh2: BoNT/A light chain protease inhibitors, primary screen, biochemical, flow cytometry, MLPCN library. hit rate 0.17% among 360,000. multiplex microsphere protease substrate cleavage. inhibition, % at 10 µM
# BoNT F protease: BoNT/F light chain protease inhibitors, primary screen, biochemical, flow cytometry, MLPCN library; AID 588497, 2011; hit rate 0.22% among 360,000; Botulinum neurotoxin type F light chain protease (Clostridium botulinum); Multiplex microsphere protease cleavage assay; inhibition, % at 10 µM; in the data active = inhibition above about 35%, passing the limit was not always enough; inconclusive = no clear call, values can overlap the other calls
# FBA Mtb inh: Mtb FBA enzyme inhibitors, primary screen, biochemical, fluorescence, strain H37Rv. Fructose-bisphosphate aldolase (Mycobacterium tuberculosis (strain ATCC 25618 / H37Rv)), …. purified M. tuberculosis FBA, fluorescence read-out. inhibition, % at 1 µM. hit rate 2.3% among 360,000. AID 588726, 2011; in the data active = inhibition above about 27%
# Target sequence (P9WQA3 whole entry, looked up): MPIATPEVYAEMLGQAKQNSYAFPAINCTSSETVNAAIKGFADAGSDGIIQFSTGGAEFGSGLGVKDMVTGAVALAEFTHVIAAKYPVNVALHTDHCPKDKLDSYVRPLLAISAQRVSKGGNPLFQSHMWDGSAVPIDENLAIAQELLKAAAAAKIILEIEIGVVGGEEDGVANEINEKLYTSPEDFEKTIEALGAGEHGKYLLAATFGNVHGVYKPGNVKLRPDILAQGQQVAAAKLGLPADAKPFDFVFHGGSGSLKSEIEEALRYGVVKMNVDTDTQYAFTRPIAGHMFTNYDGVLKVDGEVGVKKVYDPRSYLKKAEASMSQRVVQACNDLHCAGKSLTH
# Bead autofluor: counter-screen for toxin protease inhibitors: compound fluorescence; hit rate 3.1% among 360,000; compound autofluorescence counterscreen, microsphere flow cytometry; hits give high values; AID 624483; fluorescence intensity (concentration not given with the values); in the data active = fluorescence intensity above about 16000; inconclusive = no clear call, values can overlap the other calls
# GDH-TPI counter: GDH-TPI coupling enzyme inhibitors, primary screen, artefact control for M. tuberculosis FBA inhibitor project, biochemical, absorbance, full deck. GDH-TPI coupled enzyme counterscreen, NADH absorbance. inhibition, % at 4.8 µM. hit rate 1.2% among 360,000. AID 588335, 2011; in the data active = inhibition above about 30%
# Anthrax LF prot: Bacillus anthracis LF protease inhibitors, primary screen, biochemical, multiplex microsphere, MLPCN library; multiplex microsphere protease cleavage assay; inhibition, % at 10 µM; hit rate 0.12% among 360,000; AID 588501, 2011
# A number is an active result; 0 = inactive; ? = inconclusive; - = no result given. Only some compounds are listed: those with a hit (about 6.6% of all), similar ones and a draw of the others. Rule as the data show it, unless noted: active = inhibition above about 30%; inconclusive = no clear call, values can overlap the other calls; inactive = below that.
SMILES,BoNT-A LC inh2,BoNT F protease,FBA Mtb inh,Bead autofluor,GDH-TPI counter,Anthrax LF prot
CC(CN1CCN(C)CC1)OC(=O)c1ccc(Cl)cc1Cl (stereo unspecified),?,0,0,16186,0,0
O=C(O)c1ccc(-c2cccc(Cl)c2)o1,?,0,0,23409,0,0
Nc1c(C(=O)OCC2CCCO2)c2nc3ccccc3nc2n1Cc1cccs1 (stereo unspecified),0,0,163.1,0,0,0
CCCCn1nc2cc(C(=O)NCc3cc(C(F)(F)F)cc(C(F)(F)F)c3)ccc2c1OCC,0,0,0,0,0,0
COc1cccc(NC(=O)Cn2c(=O)oc3ccccc32)c1,0,0,0,23609,0,0
COc1ccc(Cl)cc1C(=O)O/N=C(\N)c1ccccn1,0,?,0,0,0,32.6
CN(C)c1ccc(C(O)Cc2nc3ccccc3n2C)cc1 (stereo unspecified),0,0,0,0,0,0
COc1ccc(-c2csc(C)n2)cc1,0,0,0,0,0,0
Cc1cc(NCCCn2ccnc2)n2c(nc3ccccc32)c1C#N,0,0,70.3,0,0,0
Cc1cc(C(=O)NCc2cccnc2)no1,0,0,0,22225,0,0
CCCNC(=S)Nc1ccc2nc(-c3ccccn3)c(-c3ccccn3)nc2c1,?,0,0,21151,0,0
COc1ccc(-n2c(O)c(/C=N/NS(=O)(=O)c3ccc(C)cc3)c3ccccc3c2=O)cc1OC,0,0,0,0,0,0
O=C(NCCc1cccc(F)c1)/C(=C/c1cccnc1)NC(=O)c1ccccc1,0,0,0,0,0,0
O=C(c1cnn2c(C(F)F)cc(-c3ccccc3)nc12)N1CCOCC1,0,0,0,21284,0,0
O=C(NCc1ccco1)c1ccc2c(c1)N(Cc1ccccc1)C(=O)CS2,0,0,0,25027,0,0
CCOC(=O)c1[nH]c(C)c(C(=O)Nc2ccc(C)c(F)c2)c1C,0,0,0,0,0,0
Cc1ccc(S(=O)(=O)CCc2nc3ccccc3s2)cc1,0,0,0,0,0,0
Cc1ccc([C@@H]2C[C@H]3[C@@H](CN2S(=O)(=O)c2ccc(C)cc2)C(=O)C[C@@H](c2ccc(C)cc2)N3S(=O)(=O)c2ccc(Cl)cc2)cc1,0,0,0,0,0,0
Nc1cc(Cl)ccc1C(=O)OCC(=O)NC1CCCCC1,0,0,0,0,0,0
CCOc1cc(-c2cc(-c3ccccc3)nc(N)c2C#N)ccc1O,0,0,0,0,0,0
CCCCC(=O)Nc1nn(CC(C)C)c2nc3ccccc3cc12,?,0,0,21680,0,0
COc1ccc(O)c(C2NC(CC(C)C)(C(=O)O)C3C(=O)N(Cc4ccccc4)C(=O)C23)c1 (stereo unspecified),0,0,0,16430,0,0
CC12CCC(C(=O)N(CC(O)CN3CCCCCC3)C1=O)C2(C)C (stereo unspecified),0,0,0,0,0,0
CC1(C)C2([N+](=O)[O-])CN3CC1([N+](=O)[O-])CN(C2)C31CCCC1,?,0,0,17714,0,0
CCCC(=O)Nc1ccc(Oc2ccc(NC(=O)CCC)cc2)cc1,?,0,0,19816,0,0
SMILES,BoNT-A LC inh2,BoNT F protease,FBA Mtb inh,Bead autofluor,GDH-TPI counter,Anthrax LF prot
COc1ccc(Cn2c(N)c(C#N)c3nc4ccccc4nc32)cc1,0,0,179.5,0,0,0
Clc1ccccc1CSc1nc2ccncc2[nH]1,0,0,0,0,0,0
O=C(c1ccc(S(=O)(=O)N2CCOCC2)cc1)N1CCN(c2ccc(F)cc2)CC1,0,0,0,0,0,0
COc1ccc(NS(=O)(=O)c2ccc(C)c(C(=O)NCCCn3ccnc3)c2)cc1,0,0,0,0,0,0
CCN(CC)C(=O)c1ccc(C(=O)c2ccccc2)cc1,0,0,0,0,0,0
Cn1c2c(c(=O)n(C)c1=O)CS(=O)c1ccccc1N2 (stereo unspecified),0,0,0,0,-,0
CCCN(CCC)S(=O)(=O)c1ccc(NC(=O)COc2ccccc2)cc1,?,0,0,16179,0,0
CC(C)n1c(CCCO)nc2ccccc21,0,0,0,24524,0,0
CCN(CC)C(=O)c1cc2c(=O)n3ccccc3nc2s1,0,0,186.2,0,0,0
CCOC(=O)c1ccc(/C=N/O)[n+](Cc2ccccc2)c1,-,-,0,-,0,-
CN(C)/C=C1\SC(=S)N(c2ccc(F)cc2)C1=O,-,-,0,-,0,-
COC(=O)N/N=C/c1ccc(-c2cc(Cl)cc(Cl)c2)o1,0,0,0,0,45.8,0
O=C(O)CNS(=O)(=O)c1ccc(F)cc1,0,0,0,21439,0,0
CN(C)S(=O)(=O)c1ccc(C(=O)NCc2nnc(SCC(=O)Nc3ccc(F)cc3)n2-c2ccc(F)cc2)cc1,0,0,0,0,0,0
CN(C)[C@@H]1CCC[C@@H]1OC(=O)C(c1ccccc1)c1ccccc1,0,0,0,0,0,0
Clc1ccc(-c2noc(COc3ccccc3)n2)cc1,0,0,0,22341,0,0
COc1cccc(CNc2ccccc2O)c1OCc1ccccc1F,0,0,0,0,0,0
Cc1onc(-c2ccccc2Cl)c1C(=O)N(C)C1CCCCC1,0,0,0,0,0,0
COc1cc(NC(=O)c2cccs2)c(OC)cc1NC(=O)Nc1ccc(F)cc1,-,-,0,-,0,-
C=CCSc1nc(N)c2c3c(sc2n1)CN(C)CC3,0,0,0,0,0,0
COc1ccc(-c2csc(NC(=O)c3cccc(S(=O)(=O)N4CCN(C)CC4)c3)n2)cc1,0,0,0,0,0,0
CN(C)c1ccc(/C=C(/NC(=O)c2ccccc2)C(=O)N/N=C/c2ccc([N+](=O)[O-])c(O)c2)cc1,0,0,0,0,0,0
COc1ccc(CCN2CC(C(=O)NCc3ccco3)CC2=O)cc1OC (stereo unspecified),0,0,0,16739,0,0
COc1ccc(CCNC(=O)c2cc3c(=O)n4ccccc4nc3n(CCCN3CCOCC3)c2=N)cc1OC,0,0,0,0,0,0
CCc1ccccc1NC(=O)c1cccc(N2C(=O)C3C4CCC(C4)C3C2=O)c1 (stereo unspecified),?,0,0,23495,0,0
O=C(c1ccccc1)c1ccc(C(=O)N2CCN(c3ccccc3O)CC2)cc1,0,0,0,0,0,0
CCCN1CCc2c(sc3nc(SCC)n(-c4ccc(OC)cc4)c(=O)c23)C1,40,0,0,0,0,0
O=C(Nc1cccn2ncnc12)c1ccc(Cl)cc1,?,0,0,23079,0,0
